PubChem BioAssay (Tox21)
Records with an inconclusive call do not appear. A number with no mark means an inactive call. Calls follow the shape of the full dose curve.

Assay: cAMP Responsive Elements (CRE) small molecule agonists, cell-based qHTS assay (AID 1963590)
Conditions: CRE-bla HEK293T, beta-lactamase FRET ratio, 3 h; series mostly up to 92.4 µM; activation: at the top concentration
How it was run: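 A CRE-responsive beta-lactamase reporter in HEK 293T cells was used. Treatment ran 3 h at 37 C; detection used LiveBLAzer B/G FRET substrate for 2 h at room temperature.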
% is scaled to controls: 0 for no effect and ±100 for the full control effect.

**Q.** For `CCCOC(=O)CC`, which “activation” value is on record?
**A.** 1.26%

**Q.** For `C=CC(=O)N1CCOCC1`, which “activation” value is on record?
**A.** 0.289%

**Q.** With `C=CCOCC(O)CS(=O)(=O)O` (stereo not given) as the compound, how does the “activation” value read?
**A.** -0.949%

**Q.** For `CCCCNCC`, which “activation” value is on record?
**A.** -1.79%

**Q.** With `CCCC1CCC(=O)CC1` as the compound, how does the “activation” value read?
**A.** 0.0069%

**Q.** For `CCC(C)COC(C)=O` (stereo not given), which “activation” value is on record?
**A.** -0.678%

**Q.** Which “activation” value does the source give for `CCCNC(C)(C)COC(=O)c1ccccc1` here?
**A.** -1.58% [at 42.5 µM]

**Q.** For `Cc1ccc(C#N)cc1`, which “activation” value is on record?
**A.** -0.385%

**Q.** With `Cc1nnc(SCC2=C(C(=O)O)N3C(=O)[C@@H](NC(=O)Cn4cnnn4)[C@H]3SC2)s1` as the compound, how does the “activation” value read?
**A.** 0.337% [at 42.5 µM]

**Q.** For `CCN(CC)CCNC(C(=O)OCCC(C)C)c1ccccc1` (stereo not given), which “activation” value is on record?
**A.** 0.245% [at 42.5 µM]

**Q.** With `CCOC(=O)CC(C)C` as the compound, how does the “activation” value read?
**A.** -1.29%

**Q.** Which “activation” value does the source give for `CCCCCCCCCCCCC1CO1` (stereo not given) here?
**A.** 1.74%

**Q.** With `O=C(O)/C=C(\CC(=O)O)C(=O)O` as the compound, how does the “activation” value read?
**A.** -0.43% [at 42.5 µM]

**Q.** Which “activation” value does the source give for `CCCCCCCCS(=O)(=O)O` here?
**A.** 0.0511%

**Q.** With `CC(C)CCCCCOC(=O)CCCCC(=O)OCCCCCC(C)C` as the compound, how does the “activation” value read?
**A.** -1.64%

**Q.** With `CCOc1ccc(NC(N)=O)cc1` as the compound, how does the “activation” value read?
**A.** -0.0889%

**Q.** For `CC1(C)CC(O)CC(C)(C)N1[O]`, which “activation” value is on record?
**A.** 0.588%

**Q.** With `CC(C)COC(=O)CCCCC(=O)OCC(C)C` as the compound, how does the “activation” value read?
**A.** -0.0508%

**Q.** Which “activation” value does the source give for `O=C1NCC2(CCN(CCc3ccccc3)CC2)O1` here?
**A.** -0.909% [at 42.5 µM]

**Q.** With `C=C(C)C(=O)OCC` as the compound, how does the “activation” value read?
**A.** 0.64%

**Q.** For `CC(CO)(CO)[N+](=O)[O-]`, which “activation” value is on record?
**A.** -0.903%

**Q.** Which activation does the source give for `C=CCCCCCCCCCCCCCC` here?
**A.** -0.128% [at 19 µM]

**Q.** Which “activation” value does the source give for `OC(C#CCN1CCCC1)(c1ccccc1)c1ccccc1` here?
**A.** 0.155% [at 42.5 µM]

**Q.** Which “activation” value does the source give for `C=C(C)[C@@H]1CC=C(C)C(=O)C1` here?
**A.** -1.35%

**Q.** Which “activation” value does the source give for `CCC(C)N` (stereo not given) here?
**A.** 0.633%

**Q.** Which “activation” value does the source give for `COC(C)=O` here?
**A.** 0.0722%

**Q.** With `CCCCN1C[C@H](O)[C@@H](O)[C@H](O)[C@H]1CO` as the compound, how does the “activation” value read?
**A.** -0.159% [at 42.5 µM]

**Q.** For `CC(=O)OCC(=O)NCCCOc1cccc(CN2CCCCC2)c1`, which “activation” value is on record?
**A.** 7.24% [at 42.5 µM]

**Q.** Which “activation” value does the source give for `OC1CCCCC1c1ccccc1` (stereo not given) here?
**A.** -0.122%

**Q.** For `CCCCCCCCCCC=O`, which “activation” value is on record?
**A.** -0.298%

**Q.** For `CC(C)(C)CC(C)(C)N`, which “activation” value is on record?
**A.** 0.327%

**Q.** With `C=CCCCCCCCCOC(C)=O` as the compound, how does the “activation” value read?
**A.** 1.33%

**Q.** With `C[C@H](NC(CCc1ccccc1)C(=O)O)C(=O)N1CCC[C@H]1C(=O)O` (stereo not given in full) as the compound, how does the “activation” value read?
**A.** -0.66% [at 42.5 µM]

**Q.** For `CC(N=C(NC#N)Nc1ccncc1)C(C)(C)C` (stereo not given), which “activation” value is on record?
**A.** -1.22% [at 42.5 µM]

**Q.** With `OCCC1CCCCN1` (stereo not given) as the compound, how does the “activation” value read?
**A.** 0.988%

**Q.** For `C[C@]12CCC(=O)C=C1CC[C@H]1[C@@H]3CC[C@](O)(C(=O)CO)[C@@]3(C)C[C@H](O)[C@@]12F`, which “activation” value is on record?
**A.** 7.23% [at 42.5 µM]

**Q.** For `CCC(C)(CCC(C)C)C(=O)O` (stereo not given), which “activation” value is on record?
**A.** -0.198%

**Q.** For `COP(=O)(O)OP(=O)(O)OC`, which “activation” value is on record?
**A.** 0.895%

**Q.** Which “activation” value does the source give for `CCCC(=O)OC/C=C(\C)CCC=C(C)C` here?
**A.** -0.679%

**Q.** For `NNC(=O)CP(=O)(c1ccccc1)c1ccccc1`, which “activation” value is on record?
**A.** 0.843% [at 42.5 µM]
